According to PubChem BioAssay (Tox21):
Inconclusive results are not listed. Activity calls are given as the source filed them. Unless noted, calls come from the whole dose curve; as a rule, active = well fitted curve in the direction sought with a large enough effect in the repeat runs; inconclusive = weak or mixed curves; inactive = flat fitted curve, though single readings scatter.

Test system: not listed separately
Experiment: qHTS assay to test for compound auto fluorescence at 460 nm (blue) in HepG2 cells (AID 720687)
Settings: autofluorescence 405/460 nm, 1 h; series mostly up to 91.3 µM; fluorescence, % of fluorescent control: at the top concentration
Method in brief: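 Blue-channel autofluorescence (Ex/Em 405/460 nm, triamterene-equivalent) was measured after 1 hr compound exposure at 37 C, 5% CO2. Cells were HepG2, plated overnight at 37 C in MEM plus 10% FBS.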
% is set by controls: 0 for no effect and ±100 for the full control effect.

Row | Structure (SMILES) | fluorescence, % of fluorescent control | Potency
1 | CN=C(N)NC(=O)Nc1c(C)cccc1C | -0.0005% [at 46 µM] (inactive) | –
2 | Cc1ccc(N(CC2=NCCN2)c2cccc(O)c2)cc1 | 0.0067% [at 46 µM] (inactive) | –
3 | CCCCCCCCCCCCCOS(=O)(=O)O | 0.121% (inactive) | –
4 | [Cl][Nd]([Cl])[Cl] | -0.242% (inactive) | –
5 | Nc1ccn([C@H]2CS[C@@H](CO)O2)c(=O)n1 | – | inactive
6 | CC(C)C(=O)OCCOc1ccccc1 | -0.174% (inactive) | –
7 | CCCCCc1ccco1 | 0.66% (inactive) | –
8 | Cc1cccc(C)c1NC(=O)c1cc(S(N)(=O)=O)c(Cl)cc1O | -0.0293% [at 46 µM] (inactive) | –
9 | NC(=O)c1ccccc1[N+](=O)[O-] | 0.0947% [at 95.7 µM] (inactive) | –
10 | CC(C)C1CCC(C(=O)N[C@H](Cc2ccccc2)C(=O)O)CC1 (some centres undefined) | 0.0703% [at 46 µM] (inactive) | –
11 | c1ccc(CCCc2ccncc2)cc1 | 0.105% (inactive) | –
12 | CC[C@H]1OC(=O)[C@H](C)[C@@H](O[C@H]2C[C@@](C)(OC)[C@@H](O)[C@H](C)O2)[C@H](C)[C@@H](O[C@@H]2O[C@H](C)C[C@H](N(C)C)[C@H]2O)[C@](C)(O)C[C@@H](C)/C(=N\OCOCCOC)[C@H](C)[C@@H](O)[C@]1(C)O | – | inactive
13 | CC1CCc2nccnc21 (centres undefined) | 0.0438% (inactive) | –
14 | O=C(O)CNC(=O)c1ccccc1I | -0.0237% [at 46 µM] (inactive) | –
15 | Nc1nc(-c2ccc([N+](=O)[O-])cc2)cs1 | -0.0568% (inactive) | –
16 | CC(=O)C(C)=O | -0.0259% (inactive) | –
17 | CC(=O)OCCC(C)CC(C)(C)C (centres undefined) | -0.0065% (inactive) | –
18 | CC(=O)OCC1=C(C(=O)O)N2C(=O)[C@@H](NC(=O)CSc3ccncc3)[C@H]2SC1 | 0.0274% [at 46 µM] (inactive) | –
19 | CNc1c2c(nn1C)CCCC2 | -0.0164% [at 46 µM] (inactive) | –
20 | Cc1cccc2sc(N)nc12 | -0.0095% [at 95.7 µM] (inactive) | –
21 | CCCCCCC(O)CCCCCCCCCCC(=O)OC (centres undefined) | 0.0031% (inactive) | –
22 | CC(C(=O)O)c1ccc(C(=O)c2cccs2)cc1 (centres undefined) | 0.0525% [at 18.6 µM] (inactive) | –
23 | CC(C)(C)S | -0.0298% [at 95.7 µM] (inactive) | –
24 | CC(C)N(C)C | 0.03% (inactive) | –
25 | O=S(=O)(Cl)c1c(Cl)cccc1Cl | 0.399% (inactive) | –
26 | O=[N+]([O-])C1(Br)COCOC1 | -0.0595% (inactive) | –
27 | CC1=C2[C@@H]([C@H](C)CC[C@H]2/C=C(\C)C(=O)O)[C@H](O)C1 | -0.0638% (inactive) | –
28 | CN1CCCN(C(c2ccccc2)c2ccc(Cl)cc2)CC1 (centres undefined) | -0.0025% [at 46 µM] (inactive) | –

Target: Glucocorticoid receptor (Homo sapiens) (UniProt P04150)
Experiment: qHTS assay to identify small molecule agonists of the glucocorticoid receptor (GR) signaling pathway (AID 720691; active = well fitted activation curve with a large enough effect in the signal ratio in the repeat runs, not every such curve was filed as active; the % refers to the signal ratio)
Settings: GR-bla HeLa, beta-lactamase reporter ratio, 18 h; series mostly up to 62.4 µM; activation: at the top concentration
Method in brief: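 Cells: GR-bla HeLa, endogenous GR with stably integrated GRE-beta-lactamase reporter. Treatment 18 h, 37 C, compounds delivered in DMSO. Detection via LiveBLAzer B/G FRET substrate, 2 h RT, fluorescence intensity.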

Chain of Glucocorticoid receptor (Homo sapiens) (P04150 whole entry, looked up): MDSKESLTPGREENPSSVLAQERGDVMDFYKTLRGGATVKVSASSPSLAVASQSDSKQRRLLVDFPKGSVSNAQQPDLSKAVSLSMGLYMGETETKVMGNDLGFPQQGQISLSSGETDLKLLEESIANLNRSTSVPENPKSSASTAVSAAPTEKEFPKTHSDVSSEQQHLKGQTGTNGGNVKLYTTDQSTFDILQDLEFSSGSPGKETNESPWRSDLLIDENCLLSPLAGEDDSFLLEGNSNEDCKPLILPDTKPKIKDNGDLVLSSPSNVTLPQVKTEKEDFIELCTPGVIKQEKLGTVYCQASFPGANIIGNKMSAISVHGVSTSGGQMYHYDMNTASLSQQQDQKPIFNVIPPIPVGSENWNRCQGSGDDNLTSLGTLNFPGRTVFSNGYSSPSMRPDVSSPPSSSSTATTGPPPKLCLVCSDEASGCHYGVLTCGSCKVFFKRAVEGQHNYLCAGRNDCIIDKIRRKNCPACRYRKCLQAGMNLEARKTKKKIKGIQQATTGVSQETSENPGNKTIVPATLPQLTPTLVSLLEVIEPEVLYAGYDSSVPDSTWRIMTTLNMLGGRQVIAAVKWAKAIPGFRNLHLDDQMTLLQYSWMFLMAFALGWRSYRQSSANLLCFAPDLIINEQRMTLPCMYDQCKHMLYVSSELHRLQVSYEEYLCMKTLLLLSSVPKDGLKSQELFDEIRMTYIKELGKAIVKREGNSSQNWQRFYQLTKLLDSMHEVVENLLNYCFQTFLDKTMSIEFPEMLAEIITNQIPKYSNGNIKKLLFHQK

Row | Structure (SMILES) | activation | Potency
29 | CN=C(N)NC(=O)Nc1c(C)cccc1C | 1.28% (inactive) | –
30 | Cc1ccc(N(CC2=NCCN2)c2cccc(O)c2)cc1 | -4.48% (inactive) | –
31 | Cc1ccc2c(c1)CCCN2 | -1.27% (inactive) | –
32 | CCCCCCCCCCCCCCN(C)C | -1.13% [at 29.2 µM] (inactive) | –
33 | [Cl][Nd]([Cl])[Cl] | -5.48% (inactive) | –
34 | Nc1ccn([C@H]2CS[C@@H](CO)O2)c(=O)n1 | – | inactive
35 | COC(=O)CC(C(C)=O)C(=O)OC (centres undefined) | -0.248% (inactive) | –
36 | CC(C)C(=O)OCCOc1ccccc1 | -0.27% (inactive) | –
37 | CCCCCc1ccco1 | -0.29% (inactive) | –
38 | CC(C)C(O)C(C)(C)CO (centres undefined) | 3.1% [at 79.2 µM] (inactive) | –
39 | Cc1cccc(C)c1NC(=O)c1cc(S(N)(=O)=O)c(Cl)cc1O | -5.84% (inactive) | –
40 | CC(C)C1CCC(C(=O)N[C@H](Cc2ccccc2)C(=O)O)CC1 (some centres undefined) | -6.14% (inactive) | –
41 | c1ccc(CCCc2ccncc2)cc1 | 7.4% (inactive) | –
42 | CC[C@H]1OC(=O)[C@H](C)[C@@H](O[C@H]2C[C@@](C)(OC)[C@@H](O)[C@H](C)O2)[C@H](C)[C@@H](O[C@@H]2O[C@H](C)C[C@H](N(C)C)[C@H]2O)[C@](C)(O)C[C@@H](C)/C(=N\OCOCCOC)[C@H](C)[C@@H](O)[C@]1(C)O | – | inactive
43 | O=C(O)CNC(=O)c1ccccc1I | -0.0202% (inactive) | –
44 | CC(C)N=C=NC(C)C | 0.401% (inactive) | –

Row | Structure (SMILES) | activation | Potency
45 | Nc1nc(-c2ccc([N+](=O)[O-])cc2)cs1 | -7.05% [at 79.2 µM] (inactive) | –
46 | Cc1ccccc1S(N)(=O)=O | -1.43% (inactive) | –
47 | CC(=O)C(C)=O | -2.24% [at 79.2 µM] (inactive) | –
48 | CC(=O)OCCC(C)CC(C)(C)C (centres undefined) | 4.48% (inactive) | –
49 | CC(=O)OCC1=C(C(=O)O)N2C(=O)[C@@H](NC(=O)CSc3ccncc3)[C@H]2SC1 | 0.267% (inactive) | –
50 | CNc1c2c(nn1C)CCCC2 | 21% (inactive) | –
51 | Cc1cccc2sc(N)nc12 | -11.4% [at 79.2 µM] (inactive) | –
52 | CCCCCCC(O)CCCCCCCCCCC(=O)OC (centres undefined) | 0.138% (inactive) | –
53 | CC(C(=O)O)c1ccc(C(=O)c2cccs2)cc1 (centres undefined) | -2.55% [at 29.2 µM] (inactive) | –
54 | COC(OC)OC | 1.37% (inactive) | –
55 | OCC(CO)n1cnc(-c2ccc(F)cc2)c1-c1ccnc(Oc2ccccc2)n1 | -0.0176% (inactive) | –
56 | CC(C)(C)S | -3.1% [at 79.2 µM] (inactive) | –
57 | CC(C)N(C)C | -0.676% (inactive) | –
58 | O=S(=O)(Cl)c1c(Cl)cccc1Cl | -1.79% (inactive) | –
59 | CC1=C2[C@@H]([C@H](C)CC[C@H]2/C=C(\C)C(=O)O)[C@H](O)C1 | 0.702% (inactive) | –
60 | CN1CCCN(C(c2ccccc2)c2ccc(Cl)cc2)CC1 (centres undefined) | -7.65% (inactive) | –

Target: Glucocorticoid receptor (Homo sapiens) (UniProt P04150)
Experiment: qHTS assay to identify small molecule antagonists of the glucocorticoid receptor (GR) signaling pathway (AID 720692; active = well fitted inhibition curve with a large enough effect in the signal ratio in the repeat runs, not every such curve was filed as active; the % refers to the signal ratio; note: potency is the fitted concentration of half-maximal effect)
Settings: GR-bla HeLa, beta-lactamase FRET ratio, dexamethasone-stimulated, 18 h; series mostly up to 58.5 µM; activity change, negative = inhibition: at the top concentration
Method in brief: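 Quantitative HTS in antagonist format: HeLa cells expressing endogenous GR and a stably integrated GRE-bla reporter, stimulated with 5 nM dexamethasone (final) alongside test compounds for 18 h.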

Row | Structure (SMILES) | activity change, negative = inhibition | Potency
61 | CN=C(N)NC(=O)Nc1c(C)cccc1C | -13.2% (inactive) | –
62 | Cc1ccc(N(CC2=NCCN2)c2cccc(O)c2)cc1 | -9.96% (inactive) | –
63 | Cc1ccc2c(c1)CCCN2 | 2.2% (inactive) | –
64 | CCCCCCCCCCCCCCN(C)C | -8.13% [at 27 µM] (inactive) | –
65 | [Cl][Nd]([Cl])[Cl] | -4.89% (inactive) | –
66 | Nc1ccn([C@H]2CS[C@@H](CO)O2)c(=O)n1 | – | inactive
67 | COC(=O)CC(C(C)=O)C(=O)OC (centres undefined) | -5.58% (inactive) | –
68 | CC(C)C(=O)OCCOc1ccccc1 | -2.71% (inactive) | –
69 | CCCCCc1ccco1 | – | 31.9 µM (active)
70 | CC(C)C(O)C(C)(C)CO (centres undefined) | 19.9% [at 78.9 µM] (inactive) | –
71 | Cc1cccc(C)c1NC(=O)c1cc(S(N)(=O)=O)c(Cl)cc1O | -21% (inactive) | –
72 | CC[C@H]1OC(=O)[C@H](C)[C@@H](O[C@H]2C[C@@](C)(OC)[C@@H](O)[C@H](C)O2)[C@H](C)[C@@H](O[C@@H]2O[C@H](C)C[C@H](N(C)C)[C@H]2O)[C@](C)(O)C[C@@H](C)/C(=N\OCOCCOC)[C@H](C)[C@@H](O)[C@]1(C)O | – | inactive
73 | O=C(O)CNC(=O)c1ccccc1I | -0.972% (inactive) | –
74 | CC(C)N=C=NC(C)C | 1.04% (inactive) | –
75 | Nc1nc(-c2ccc([N+](=O)[O-])cc2)cs1 | -8.69% [at 78.9 µM] (inactive) | –
76 | Cc1ccccc1S(N)(=O)=O | 2.13% (inactive) | –
77 | CC(=O)C(C)=O | -13.5% [at 78.9 µM] (inactive) | –
78 | CNc1c2c(nn1C)CCCC2 | 3.21% (inactive) | –
79 | Cc1cccc2sc(N)nc12 | -20.8% [at 78.9 µM] (inactive) | –
80 | CC(C(=O)O)c1ccc(C(=O)c2cccs2)cc1 (centres undefined) | -10.2% [at 27 µM] (inactive) | –
81 | COC(OC)OC | 3.63% (inactive) | –
82 | CC(C)N(C)C | -5% (inactive) | –
83 | O=S(=O)(Cl)c1c(Cl)cccc1Cl | 3.16% (inactive) | –
84 | CC1=C2[C@@H]([C@H](C)CC[C@H]2/C=C(\C)C(=O)O)[C@H](O)C1 | -12.2% (inactive) | –
